Laboratory results reported in PubChem BioAssay AID1159580 (chemical genetic matrix, 2015).
About 2,000 (36%) of roughly 5,500 compounds were called active. Inconclusive results (about 18%) are left out. Cut-off read from the data, not from the text of the source: active = normalized growth mostly below about 0.91 (no sharp cut-off); inconclusive = no clear call, values can overlap the other calls; inactive = mostly above about 0.92. This is one part of the list.

Assay: chemical genetic growth profiling, strain panel (AID 1159580);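 note: tested at 20 µM; growth read once vehicle control cultures reached saturation at 30 °C; 1 = growth at the plate median or of vehicle wells; lower values mean less growth of the strain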
Conditions: growth OD

Measured: normalized growth

CC1(C)S[C@@H]2[C@H](NC(=O)[C@H](NC(=O)N3CCNC3=O)c3ccccc3)C(=O)N2C1C(=O)O (stereo partly drawn)
inactive: S. cerevisiae deletion strains, locus YJR075W, strain HOC1, stronger effect = lower value 1.01 | S. cerevisiae deletion strains, locus YKL009W, strain mrt4, stronger effect = lower value 0.967 | S. cerevisiae deletion strains, locus YKL068W, stronger effect = lower value 0.979 | S. cerevisiae deletion strains, locus YKL085W, strain MDH1 (second series), stronger effect = lower value 0.998 | S. cerevisiae deletion strains, locus YKL085W, strain MDH1, stronger effect = lower value 0.998 | S. cerevisiae deletion strains, locus YKL160W, strain elf1, stronger effect = lower value 0.957 | S. cerevisiae deletion strains, locus YKL190W, strain CNB1, stronger effect = lower value 0.995 | S. cerevisiae deletion strains, locus YKR001C, strain vps1, stronger effect = lower value 1 | S. cerevisiae deletion strains, locus YKR026C, strain gcn3, stronger effect = lower value 0.999 | S. cerevisiae deletion strains, locus YKR091W, strain srl3, stronger effect = lower value 0.974 | S. cerevisiae deletion strains, locus YLL001W, strain dnm1, stronger effect = lower value 0.957 | S. cerevisiae deletion strains, locus YLL026W, stronger effect = lower value 0.984 | S. cerevisiae deletion strains, locus YLL041C, strain sdh2, stronger effect = lower value 0.983 | S. cerevisiae deletion strains, locus YLR027C, strain aat2, stronger effect = lower value 0.976 | S. cerevisiae deletion strains, locus YLR039C, strain RIC1, stronger effect = lower value 1 | S. cerevisiae deletion strains, locus YLR058C, strain SHM2, stronger effect = lower value 0.989 | S. cerevisiae deletion strains, locus YLR102C, strain apc9, stronger effect = lower value 0.992 | S. cerevisiae deletion strains, locus YLR113W, strain HOG1, stronger effect = lower value 0.956 | S. cerevisiae deletion strains, locus YLR221C, strain rsa3, stronger effect = lower value 0.964 | S. cerevisiae deletion strains, locus YLR258W, strain gsy2, stronger effect = lower value 0.988 | S. cerevisiae deletion strains, locus YLR262C, strain YPT6 (second series), stronger effect = lower value 0.958 | S. cerevisiae deletion strains, locus YLR262C, strain YPT6, stronger effect = lower value 0.98 | S. cerevisiae deletion strains, locus YLR268W, strain sec22, stronger effect = lower value 0.993 | S. cerevisiae deletion strains, locus YLR320W, strain mms22, stronger effect = lower value 0.956 | S. cerevisiae deletion strains, locus YLR330W, strain CHS5, stronger effect = lower value 0.997 | S. cerevisiae deletion strains, locus YLR342W, strain FKS1 (second series), stronger effect = lower value 1.01 | S. cerevisiae deletion strains, locus YLR342W, strain FKS1, stronger effect = lower value 0.993 | S. cerevisiae deletion strains, locus YLR357W, strain rsc2, stronger effect = lower value 0.977 | S. cerevisiae deletion strains, locus YLR370C, strain arc18, stronger effect = lower value 0.98 | S. cerevisiae deletion strains, locus YLR371W, strain rom2, stronger effect = lower value 0.997 | S. cerevisiae deletion strains, locus YLR384C, strain iki3, stronger effect = lower value 0.976 | S. cerevisiae deletion strains, locus YLR418C, strain cdc73, stronger effect = lower value 0.995 | S. cerevisiae deletion strains, locus YML016C, strain PPZ1, stronger effect = lower value 1 | S. cerevisiae deletion strains, locus YML032C, strain rad52, stronger effect = lower value 1.01 | S. cerevisiae deletion strains, locus YML120C, strain ndi1, stronger effect = lower value 0.959 | S. cerevisiae deletion strains, locus YML124C, strain tub3, stronger effect = lower value 0.996 | S. cerevisiae deletion strains, locus YMR058W, strain fet3, stronger effect = lower value 0.973 | S. cerevisiae deletion strains, locus YMR078C, strain ctf18, stronger effect = lower value 0.98 | S. cerevisiae deletion strains, locus YMR125W, strain sto1, stronger effect = lower value 1 | S. cerevisiae deletion strains, locus YMR129W, stronger effect = lower value 0.991 | S. cerevisiae deletion strains, locus YMR205C, strain PFK2, stronger effect = lower value 0.954 | S. cerevisiae deletion strains, locus YMR223W, strain ubp8, stronger effect = lower value 0.962 | S. cerevisiae deletion strains, locus YMR231W, strain pep5, stronger effect = lower value 0.985 | S. cerevisiae deletion strains, locus YMR307W, strain GAS1, stronger effect = lower value 1.08 | S. cerevisiae deletion strains, locus YNL067W, strain RPL9B, stronger effect = lower value 1.02 | S. cerevisiae deletion strains, locus YNL071W, strain lat1, stronger effect = lower value 0.989 | S. cerevisiae deletion strains, locus YNL128W, strain TEP1, stronger effect = lower value 0.991 | S. cerevisiae deletion strains, locus YNL183C, strain NPR1, stronger effect = lower value 0.942 | S. cerevisiae deletion strains, locus YNL209W, strain ssb2, stronger effect = lower value 0.989 | S. cerevisiae deletion strains, locus YNL233W, strain BNI4, stronger effect = lower value 1.04 | S. cerevisiae deletion strains, locus YNL248C, strain rpa49, stronger effect = lower value 0.993 | S. cerevisiae deletion strains, locus YNL250W, strain rad50, stronger effect = lower value 0.975 | S. cerevisiae deletion strains, locus YNL271C, strain bni1, stronger effect = lower value 1 | S. cerevisiae deletion strains, locus YNL298W, strain CLA4, stronger effect = lower value 0.978 | S. cerevisiae deletion strains, locus YNL307C, strain MCK1, stronger effect = lower value 0.994 | S. cerevisiae deletion strains, locus YNL322C, strain KRE1 (second series), stronger effect = lower value 0.983 | S. cerevisiae deletion strains, locus YNL322C, strain KRE1, stronger effect = lower value 0.993 | S. cerevisiae deletion strains, locus YNR049C, strain mso1, stronger effect = lower value 0.975 | S. cerevisiae deletion strains, locus YNR052C, strain pop2, stronger effect = lower value 0.986 | S. cerevisiae deletion strains, locus YOL006C, strain TOP1, stronger effect = lower value 1.04 | S. cerevisiae deletion strains, locus YOL012C, strain htz1 1.4 | S. cerevisiae deletion strains, locus YOL147C, strain pex11, stronger effect = lower value 0.985 | S. cerevisiae deletion strains, locus YOR001W, strain rrp6, stronger effect = lower value 0.981 | S. cerevisiae deletion strains, locus YOR061W, strain CKA2, stronger effect = lower value 1 | S. cerevisiae deletion strains, locus YOR069W, strain VPS5, stronger effect = lower value 0.988 | S. cerevisiae deletion strains, locus YOR070C, strain gyp1, stronger effect = lower value 0.992 | S. cerevisiae deletion strains, locus YOR080W, strain dia2, stronger effect = lower value 0.969 | S. cerevisiae deletion strains, locus YOR083W, strain WHI5, stronger effect = lower value 0.957 | S. cerevisiae deletion strains, locus YOR106W, strain vam3, stronger effect = lower value 0.951 | S. cerevisiae deletion strains, locus YOR136W, strain idh2, stronger effect = lower value 0.996 | S. cerevisiae deletion strains, locus YOR144C, strain elg1, stronger effect = lower value 1.01 | S. cerevisiae deletion strains, locus YOR184W, strain ser1, stronger effect = lower value 0.991 | S. cerevisiae deletion strains, locus YOR231W, strain MKK1, stronger effect = lower value 0.975 | S. cerevisiae deletion strains, locus YOR265W, strain rbl2, stronger effect = lower value 0.983 | S. cerevisiae deletion strains, locus YOR270C, strain vph1, stronger effect = lower value 0.968 | S. cerevisiae deletion strains, locus YOR290C, strain snf2, stronger effect = lower value 0.936 | S. cerevisiae deletion strains, locus YOR316C, strain cot1, stronger effect = lower value 0.99 | S. cerevisiae deletion strains, locus YPL051W, strain arl3, stronger effect = lower value 0.99 | S. cerevisiae deletion strains, locus YPL078C, strain atp4, stronger effect = lower value 0.974 | S. cerevisiae deletion strains, locus YPL106C, strain sse1, stronger effect = lower value 0.944 | S. cerevisiae deletion strains, locus YPL240C, strain hsp82, stronger effect = lower value 0.985 | S. cerevisiae deletion strains, locus YPL256C, strain CLN2, stronger effect = lower value 0.955 | S. cerevisiae deletion strains, locus YPR119W, strain clb2, stronger effect = lower value 0.997 | S. cerevisiae deletion strains, locus YPR141C, strain kar3, stronger effect = lower value 0.989 | S. cerevisiae deletion strains, locus YPR163C, strain tif3, stronger effect = lower value 0.975 | S. cerevisiae deletion strains, locus YPR167C, strain met16, stronger effect = lower value 0.985 | S. cerevisiae deletion strains, strain wtn01, stronger effect = lower value 1 | S. cerevisiae strains, strain wild type, stronger effect = lower value 1
